# Assays:
# Experiment in all cases: DAPPL (digital affinity profiling via proximity ligation, sequencing); 10 mM Tris-HCl pH 7.5, 50 mM NaCl, 1 mM DTT, 4% glycerol, room temperature, 30 min; GST-TFs on glutathione beads, 16-mer random dsDNA library, 0.1% formaldehyde crosslink after washing; high values mean tight binding
# [1] = molecular target: T1, FLI1 (Homo sapiens, UniProt Q01543 1-452); details: protein: recombinant; tags: N-terminal GST; dsDNA, one strand shown
# T1 sequence: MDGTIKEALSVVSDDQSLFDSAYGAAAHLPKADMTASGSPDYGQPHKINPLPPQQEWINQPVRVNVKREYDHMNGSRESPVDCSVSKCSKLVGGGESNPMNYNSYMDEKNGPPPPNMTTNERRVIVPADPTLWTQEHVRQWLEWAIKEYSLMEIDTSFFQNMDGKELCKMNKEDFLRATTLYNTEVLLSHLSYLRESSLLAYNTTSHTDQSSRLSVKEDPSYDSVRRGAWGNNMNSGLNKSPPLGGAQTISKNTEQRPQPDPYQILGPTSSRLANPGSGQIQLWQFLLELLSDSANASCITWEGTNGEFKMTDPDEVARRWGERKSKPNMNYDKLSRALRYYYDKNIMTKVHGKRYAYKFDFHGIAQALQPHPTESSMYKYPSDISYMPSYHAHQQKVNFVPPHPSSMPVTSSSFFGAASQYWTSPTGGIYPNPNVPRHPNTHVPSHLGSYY
# Procedure, shortened: (§1)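 In yeast, human transcription factors were expressed with a GST fusion, then pulled down on glutathione beads and given DNA barcodes. Pooled with a tag-only sample, they were exposed to 200 nmole of a 16-mer random double-stranded DNA library (Tris/NaCl/DTT/glycerol buffer, room temperature, 30 min), washed, crosslinked with 0.1% formaldehyde, proximity-ligated using BsaI/T4 ligase for 1 h at 37 °C, PCR-amplified and read on an Illumina NextSeq500. Each hexamer's frequency of reads for a factor, divided by the matching frequency for the tag-only sample, gives the binding signal.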
# [2] = molecular target: T2, ELK1 (Homo sapiens, UniProt P19419 1-428); details: protein: recombinant; tags: N-terminal GST; dsDNA, one strand shown
# T2 sequence: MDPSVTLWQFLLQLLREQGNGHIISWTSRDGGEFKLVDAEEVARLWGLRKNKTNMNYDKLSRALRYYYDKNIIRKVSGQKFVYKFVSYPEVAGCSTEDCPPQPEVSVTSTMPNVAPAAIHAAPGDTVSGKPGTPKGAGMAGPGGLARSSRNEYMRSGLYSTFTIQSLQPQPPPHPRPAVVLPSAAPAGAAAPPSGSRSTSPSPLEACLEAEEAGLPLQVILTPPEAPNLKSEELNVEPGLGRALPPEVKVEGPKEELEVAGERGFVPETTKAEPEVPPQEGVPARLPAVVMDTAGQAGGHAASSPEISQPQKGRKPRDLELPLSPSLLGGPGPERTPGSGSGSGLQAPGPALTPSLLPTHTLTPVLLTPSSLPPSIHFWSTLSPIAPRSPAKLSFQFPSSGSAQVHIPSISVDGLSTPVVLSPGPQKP
# Procedure, shortened: as §1
# [3] = molecular target: T3, GABPA (Homo sapiens, UniProt Q06546 1-454); details: protein: recombinant; tags: N-terminal GST; dsDNA, one strand shown
# T3 sequence: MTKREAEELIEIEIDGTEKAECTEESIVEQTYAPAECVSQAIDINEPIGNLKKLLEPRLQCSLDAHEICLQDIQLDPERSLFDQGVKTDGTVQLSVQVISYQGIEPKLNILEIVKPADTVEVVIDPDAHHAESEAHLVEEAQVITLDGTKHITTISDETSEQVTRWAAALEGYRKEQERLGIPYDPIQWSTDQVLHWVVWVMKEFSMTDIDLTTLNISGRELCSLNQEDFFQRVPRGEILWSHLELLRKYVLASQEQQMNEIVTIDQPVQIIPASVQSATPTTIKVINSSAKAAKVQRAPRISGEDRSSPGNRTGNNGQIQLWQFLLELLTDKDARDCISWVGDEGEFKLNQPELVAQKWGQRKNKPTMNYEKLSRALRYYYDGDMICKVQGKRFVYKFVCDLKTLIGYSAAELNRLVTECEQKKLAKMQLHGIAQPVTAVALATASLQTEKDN
# Procedure, shortened: as §1
# [4] = molecular target: T4, ERG (Homo sapiens, UniProt P11308 1-479); details: protein: recombinant; tags: N-terminal GST; dsDNA, one strand shown
# T4 sequence: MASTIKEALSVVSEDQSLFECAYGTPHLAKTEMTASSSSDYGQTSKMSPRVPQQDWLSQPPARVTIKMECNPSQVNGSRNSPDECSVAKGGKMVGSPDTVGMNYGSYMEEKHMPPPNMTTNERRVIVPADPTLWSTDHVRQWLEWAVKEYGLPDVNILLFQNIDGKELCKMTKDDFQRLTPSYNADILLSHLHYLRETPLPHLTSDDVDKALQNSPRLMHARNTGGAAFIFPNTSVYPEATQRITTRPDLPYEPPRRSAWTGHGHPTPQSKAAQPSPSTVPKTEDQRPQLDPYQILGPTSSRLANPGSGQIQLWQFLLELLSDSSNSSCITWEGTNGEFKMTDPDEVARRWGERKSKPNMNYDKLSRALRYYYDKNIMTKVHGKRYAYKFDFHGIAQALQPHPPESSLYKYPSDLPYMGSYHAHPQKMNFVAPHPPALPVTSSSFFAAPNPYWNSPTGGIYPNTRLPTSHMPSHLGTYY
# Procedure, shortened: as §1
# [5] = molecular target: ELF1 (Homo sapiens, UniProt P32519 1-619); details: protein: recombinant; tags: N-terminal GST; dsDNA, one strand shown
# Procedure, shortened: as §1
# [6] = molecular target: T5, EHF (Homo sapiens, UniProt Q9NZC4 1-300); details: protein: recombinant; tags: N-terminal GST; dsDNA, one strand shown
# T5 sequence: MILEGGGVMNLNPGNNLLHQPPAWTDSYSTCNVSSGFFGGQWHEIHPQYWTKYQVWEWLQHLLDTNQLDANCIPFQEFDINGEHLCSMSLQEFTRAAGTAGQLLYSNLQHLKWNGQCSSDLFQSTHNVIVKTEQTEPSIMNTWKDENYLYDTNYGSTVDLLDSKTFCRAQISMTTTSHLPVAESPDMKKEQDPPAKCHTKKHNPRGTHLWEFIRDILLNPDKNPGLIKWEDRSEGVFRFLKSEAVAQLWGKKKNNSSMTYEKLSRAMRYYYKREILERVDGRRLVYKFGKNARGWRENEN
# Procedure, shortened: as §1
# [7] = molecular target: SPI1 (Homo sapiens, UniProt P17947 1-270); details: protein: recombinant; tags: N-terminal GST; dsDNA, one strand shown
# Procedure, shortened: as §1
# [8] = molecular target: SPIB (Homo sapiens, UniProt Q01892 1-262); details: protein: recombinant; tags: N-terminal GST; dsDNA, one strand shown
# Procedure, shortened: as §1
# [9] = molecular target: T6, ELK3 (Homo sapiens, UniProt P41970 1-407); details: protein: recombinant; tags: N-terminal GST; dsDNA, one strand shown
# T6 sequence: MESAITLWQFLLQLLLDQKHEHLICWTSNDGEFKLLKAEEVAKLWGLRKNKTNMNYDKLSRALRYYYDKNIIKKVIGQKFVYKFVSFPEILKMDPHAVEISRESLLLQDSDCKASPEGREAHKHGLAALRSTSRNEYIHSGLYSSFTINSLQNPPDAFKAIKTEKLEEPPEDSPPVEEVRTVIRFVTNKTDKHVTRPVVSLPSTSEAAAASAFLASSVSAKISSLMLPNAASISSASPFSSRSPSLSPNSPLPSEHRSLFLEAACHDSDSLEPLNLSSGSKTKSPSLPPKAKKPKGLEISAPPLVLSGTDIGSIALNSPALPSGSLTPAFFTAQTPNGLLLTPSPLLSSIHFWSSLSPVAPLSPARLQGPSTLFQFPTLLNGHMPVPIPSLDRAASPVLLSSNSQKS
# Procedure, shortened: as §1
# [10] = molecular target: T7, FEV (Homo sapiens, UniProt Q99581 1-238); details: protein: recombinant; tags: N-terminal GST; dsDNA, one strand shown
# T7 sequence: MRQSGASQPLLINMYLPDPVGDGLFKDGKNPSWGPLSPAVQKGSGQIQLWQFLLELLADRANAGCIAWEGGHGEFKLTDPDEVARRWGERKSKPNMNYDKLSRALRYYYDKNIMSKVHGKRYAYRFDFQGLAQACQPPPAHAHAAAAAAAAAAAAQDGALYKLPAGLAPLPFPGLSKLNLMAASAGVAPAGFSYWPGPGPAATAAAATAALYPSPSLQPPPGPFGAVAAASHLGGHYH
# Procedure, shortened: as §1
# [11] = molecular target: ETV5 (Homo sapiens, UniProt P41161 1-510); details: protein: recombinant; tags: N-terminal GST; dsDNA, one strand shown
# Procedure, shortened: as §1
# [12] = molecular target: HSF1 (Homo sapiens, UniProt Q00613 1-529); details: protein: recombinant; tags: N-terminal GST; chain copies: 3; dsDNA, one strand shown
# Procedure, shortened: as §1
# [13] = molecular target: T8, SPIC (Homo sapiens, UniProt Q8N5J4 1-248); details: protein: recombinant; tags: N-terminal GST; dsDNA, one strand shown
# T8 sequence: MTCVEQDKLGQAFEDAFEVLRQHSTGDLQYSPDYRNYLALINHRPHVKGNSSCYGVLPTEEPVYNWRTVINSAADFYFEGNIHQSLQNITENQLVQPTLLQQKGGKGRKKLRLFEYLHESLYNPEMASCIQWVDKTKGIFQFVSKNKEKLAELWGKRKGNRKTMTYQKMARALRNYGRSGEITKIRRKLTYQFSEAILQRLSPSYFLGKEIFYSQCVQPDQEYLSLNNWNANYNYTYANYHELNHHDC
# Procedure, shortened: as §1
# [14] = molecular target: ELF4 (Homo sapiens, UniProt Q99607 1-663); details: protein: recombinant; tags: N-terminal GST; dsDNA, one strand shown
# Procedure, shortened: as §1
# [15] = molecular target: T9, ELK4 (Homo sapiens, UniProt P28324-2 1-405); details: protein: recombinant; tags: N-terminal GST; dsDNA, one strand shown
# T9 sequence: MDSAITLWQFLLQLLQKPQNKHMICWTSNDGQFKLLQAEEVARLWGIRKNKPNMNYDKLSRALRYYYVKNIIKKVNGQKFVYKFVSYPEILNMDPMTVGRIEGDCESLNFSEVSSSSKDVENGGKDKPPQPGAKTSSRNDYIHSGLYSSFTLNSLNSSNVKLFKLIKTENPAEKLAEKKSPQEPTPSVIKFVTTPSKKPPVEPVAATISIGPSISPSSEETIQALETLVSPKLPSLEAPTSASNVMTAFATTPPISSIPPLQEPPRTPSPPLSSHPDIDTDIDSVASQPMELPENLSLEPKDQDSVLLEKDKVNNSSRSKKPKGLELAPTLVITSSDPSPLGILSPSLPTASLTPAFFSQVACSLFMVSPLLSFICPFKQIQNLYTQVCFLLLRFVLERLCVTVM
# Procedure, shortened: as §1
# [16] = molecular target: T10, ETV2 (Homo sapiens, UniProt O00321 1-342); details: protein: recombinant; tags: N-terminal GST; dsDNA, one strand shown
# T10 sequence: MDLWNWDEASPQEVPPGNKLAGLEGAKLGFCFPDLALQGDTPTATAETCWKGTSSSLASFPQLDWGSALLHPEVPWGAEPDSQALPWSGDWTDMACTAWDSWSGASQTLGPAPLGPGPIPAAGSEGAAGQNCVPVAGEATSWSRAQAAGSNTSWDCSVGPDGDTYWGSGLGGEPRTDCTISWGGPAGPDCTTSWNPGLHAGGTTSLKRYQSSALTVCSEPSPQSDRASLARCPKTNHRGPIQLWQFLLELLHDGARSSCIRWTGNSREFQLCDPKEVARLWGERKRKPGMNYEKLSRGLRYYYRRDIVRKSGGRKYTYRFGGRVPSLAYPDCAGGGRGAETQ
# Procedure, shortened: as §1
# [17] = molecular target: T11, ELF3 (Homo sapiens, UniProt P78545 1-371); details: protein: recombinant; tags: N-terminal GST; dsDNA, one strand shown
# T11 sequence: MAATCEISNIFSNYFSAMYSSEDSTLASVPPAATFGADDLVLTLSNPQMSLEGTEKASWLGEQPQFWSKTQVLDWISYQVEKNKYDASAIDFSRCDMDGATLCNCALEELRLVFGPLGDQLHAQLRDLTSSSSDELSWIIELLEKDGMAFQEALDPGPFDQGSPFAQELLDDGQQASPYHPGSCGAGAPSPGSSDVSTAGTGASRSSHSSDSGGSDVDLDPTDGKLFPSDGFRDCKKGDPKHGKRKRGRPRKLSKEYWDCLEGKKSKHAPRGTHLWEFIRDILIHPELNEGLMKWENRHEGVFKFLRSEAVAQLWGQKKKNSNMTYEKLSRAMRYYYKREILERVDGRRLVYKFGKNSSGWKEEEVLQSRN
# Procedure, shortened: as §1
# [18] = molecular target: CRX (Homo sapiens, UniProt O43186 1-299); details: protein: recombinant; tags: N-terminal GST; dsDNA, one strand shown
# Procedure, shortened: as §1
# [19] = molecular target: ETV1 (Homo sapiens, UniProt P50549 1-477); details: protein: recombinant; tags: N-terminal GST; dsDNA, one strand shown
# Procedure, shortened: as §1
# CRX, sequence (O43186 whole entry): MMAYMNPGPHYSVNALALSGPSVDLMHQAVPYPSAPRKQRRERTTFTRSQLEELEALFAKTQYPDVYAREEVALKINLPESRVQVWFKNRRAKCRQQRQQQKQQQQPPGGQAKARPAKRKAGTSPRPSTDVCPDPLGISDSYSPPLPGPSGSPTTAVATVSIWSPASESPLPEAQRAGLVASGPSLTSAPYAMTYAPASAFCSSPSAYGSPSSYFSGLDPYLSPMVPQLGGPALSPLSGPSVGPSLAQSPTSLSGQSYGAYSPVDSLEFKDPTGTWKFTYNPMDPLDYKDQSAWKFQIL
# ETV1, sequence (P50549 whole entry): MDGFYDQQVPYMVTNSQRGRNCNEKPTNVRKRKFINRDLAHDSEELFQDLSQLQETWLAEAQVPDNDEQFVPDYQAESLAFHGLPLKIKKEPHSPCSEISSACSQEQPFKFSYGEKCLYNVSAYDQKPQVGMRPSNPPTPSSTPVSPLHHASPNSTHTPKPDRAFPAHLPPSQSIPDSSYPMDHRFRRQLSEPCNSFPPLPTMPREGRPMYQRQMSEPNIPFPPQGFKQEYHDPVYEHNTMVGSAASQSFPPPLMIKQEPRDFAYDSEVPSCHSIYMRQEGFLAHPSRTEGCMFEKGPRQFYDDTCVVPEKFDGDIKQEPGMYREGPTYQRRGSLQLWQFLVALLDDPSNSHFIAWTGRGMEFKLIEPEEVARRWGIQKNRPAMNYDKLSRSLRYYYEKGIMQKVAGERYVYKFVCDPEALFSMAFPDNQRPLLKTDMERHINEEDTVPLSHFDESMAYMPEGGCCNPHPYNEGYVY
# ELF1, sequence (P32519 whole entry): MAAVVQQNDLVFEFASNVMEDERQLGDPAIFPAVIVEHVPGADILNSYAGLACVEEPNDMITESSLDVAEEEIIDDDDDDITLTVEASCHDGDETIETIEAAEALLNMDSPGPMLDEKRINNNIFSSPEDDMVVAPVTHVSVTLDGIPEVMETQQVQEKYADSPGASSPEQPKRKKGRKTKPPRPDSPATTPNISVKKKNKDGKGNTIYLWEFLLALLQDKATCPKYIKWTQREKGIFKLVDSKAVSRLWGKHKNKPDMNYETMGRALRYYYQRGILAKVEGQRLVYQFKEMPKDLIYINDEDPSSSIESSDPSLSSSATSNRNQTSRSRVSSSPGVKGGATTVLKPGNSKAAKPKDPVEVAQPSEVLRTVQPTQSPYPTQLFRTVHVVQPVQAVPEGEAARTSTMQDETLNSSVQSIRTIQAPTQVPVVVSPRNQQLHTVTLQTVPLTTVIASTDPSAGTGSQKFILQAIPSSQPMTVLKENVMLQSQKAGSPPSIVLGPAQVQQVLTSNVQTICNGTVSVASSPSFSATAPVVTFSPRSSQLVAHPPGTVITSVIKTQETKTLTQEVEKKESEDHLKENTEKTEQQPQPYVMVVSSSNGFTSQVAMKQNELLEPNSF
# HSF1, sequence (Q00613 whole entry): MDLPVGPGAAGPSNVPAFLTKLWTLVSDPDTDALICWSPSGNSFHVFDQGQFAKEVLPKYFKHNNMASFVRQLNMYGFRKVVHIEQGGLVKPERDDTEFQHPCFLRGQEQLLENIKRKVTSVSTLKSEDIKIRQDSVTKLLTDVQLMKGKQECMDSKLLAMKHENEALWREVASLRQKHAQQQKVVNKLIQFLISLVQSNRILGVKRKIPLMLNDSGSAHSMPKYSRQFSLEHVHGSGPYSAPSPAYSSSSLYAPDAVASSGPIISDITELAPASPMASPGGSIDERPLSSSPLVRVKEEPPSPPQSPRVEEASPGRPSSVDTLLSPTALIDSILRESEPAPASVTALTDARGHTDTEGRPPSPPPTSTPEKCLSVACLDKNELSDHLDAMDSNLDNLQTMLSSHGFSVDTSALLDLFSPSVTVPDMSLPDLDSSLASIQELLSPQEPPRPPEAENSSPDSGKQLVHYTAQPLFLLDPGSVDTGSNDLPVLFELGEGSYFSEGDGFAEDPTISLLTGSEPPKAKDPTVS
# ETV5, sequence (P41161 whole entry): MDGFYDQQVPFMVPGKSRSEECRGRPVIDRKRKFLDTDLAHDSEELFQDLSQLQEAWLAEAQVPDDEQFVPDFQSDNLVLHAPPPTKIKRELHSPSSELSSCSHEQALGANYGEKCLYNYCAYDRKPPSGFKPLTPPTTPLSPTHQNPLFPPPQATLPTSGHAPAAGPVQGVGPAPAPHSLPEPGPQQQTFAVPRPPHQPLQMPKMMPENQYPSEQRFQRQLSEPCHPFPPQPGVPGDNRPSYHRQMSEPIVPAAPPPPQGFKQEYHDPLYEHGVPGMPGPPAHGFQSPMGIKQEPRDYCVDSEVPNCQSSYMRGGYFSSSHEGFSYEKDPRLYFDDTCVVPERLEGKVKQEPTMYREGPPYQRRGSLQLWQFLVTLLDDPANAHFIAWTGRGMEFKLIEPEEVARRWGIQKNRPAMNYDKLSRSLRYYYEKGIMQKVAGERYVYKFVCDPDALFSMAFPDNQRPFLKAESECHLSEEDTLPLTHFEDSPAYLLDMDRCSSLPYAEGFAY
# ELF4, sequence (Q99607 whole entry): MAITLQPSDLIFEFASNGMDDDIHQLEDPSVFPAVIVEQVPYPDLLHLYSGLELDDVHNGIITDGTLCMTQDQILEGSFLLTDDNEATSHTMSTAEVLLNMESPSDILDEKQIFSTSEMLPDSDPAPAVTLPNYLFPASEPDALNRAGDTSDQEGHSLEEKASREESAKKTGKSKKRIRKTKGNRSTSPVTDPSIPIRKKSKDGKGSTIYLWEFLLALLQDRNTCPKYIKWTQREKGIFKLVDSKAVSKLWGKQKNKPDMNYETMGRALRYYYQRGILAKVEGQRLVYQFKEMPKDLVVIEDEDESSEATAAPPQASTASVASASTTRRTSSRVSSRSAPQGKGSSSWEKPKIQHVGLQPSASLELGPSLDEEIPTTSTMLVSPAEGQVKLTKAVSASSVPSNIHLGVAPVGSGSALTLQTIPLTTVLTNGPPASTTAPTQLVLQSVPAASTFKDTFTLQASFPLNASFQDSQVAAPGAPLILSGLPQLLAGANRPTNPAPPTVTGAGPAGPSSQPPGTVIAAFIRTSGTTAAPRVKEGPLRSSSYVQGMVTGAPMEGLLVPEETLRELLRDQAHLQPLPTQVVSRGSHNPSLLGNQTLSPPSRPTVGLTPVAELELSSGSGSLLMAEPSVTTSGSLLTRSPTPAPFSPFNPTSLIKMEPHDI
# SPIB, sequence (Q01892 whole entry): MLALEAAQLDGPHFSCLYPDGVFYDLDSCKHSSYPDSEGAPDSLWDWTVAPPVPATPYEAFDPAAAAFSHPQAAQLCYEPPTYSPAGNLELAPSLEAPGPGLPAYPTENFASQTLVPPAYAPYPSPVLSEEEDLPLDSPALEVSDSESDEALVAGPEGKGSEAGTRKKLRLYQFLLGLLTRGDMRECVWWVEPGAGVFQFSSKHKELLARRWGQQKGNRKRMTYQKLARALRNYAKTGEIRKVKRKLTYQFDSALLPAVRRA
sequence,measurement,setting,value
ATAACC,binding signal,[1],"1.21 fold enrichment (6-mer frequency, TF over GST control)"
same,binding signal,[2],"1.27 fold enrichment (6-mer frequency, TF over GST control)"
same,binding signal,[3],"1.22 fold enrichment (6-mer frequency, TF over GST control)"
same,binding signal,[4],"1.13 fold enrichment (6-mer frequency, TF over GST control)"
same,binding signal,[5],"1.23 fold enrichment (6-mer frequency, TF over GST control)"
same,binding signal,[6],"1.15 fold enrichment (6-mer frequency, TF over GST control)"
same,binding signal,[7],"1.06 fold enrichment (6-mer frequency, TF over GST control)"
same,binding signal,[8],"1.25 fold enrichment (6-mer frequency, TF over GST control)"
same,binding signal,[9],"1.37 fold enrichment (6-mer frequency, TF over GST control)"
same,binding signal,[10],"1.22 fold enrichment (6-mer frequency, TF over GST control)"
same,binding signal,[11],"1.21 fold enrichment (6-mer frequency, TF over GST control)"
same,binding signal,[12],"1.09 fold enrichment (6-mer frequency, TF over GST control)"
same,binding signal,[13],"1.05 fold enrichment (6-mer frequency, TF over GST control)"
same,binding signal,[14],"1.23 fold enrichment (6-mer frequency, TF over GST control)"
same,binding signal,[15],"1.18 fold enrichment (6-mer frequency, TF over GST control)"
same,binding signal,[16],"1.05 fold enrichment (6-mer frequency, TF over GST control)"
same,binding signal,[17],"1.21 fold enrichment (6-mer frequency, TF over GST control)"
same,binding signal,[18],"1.27 fold enrichment (6-mer frequency, TF over GST control)"
same,binding signal,[19],"1.1 fold enrichment (6-mer frequency, TF over GST control)"
